Measurements published in the supplement of paper PMC12067093, “Discovery and optimisation of a covalent ligand for TRIM25 and its application to targeted protein ubiquitination” (Chemical Science, 2025).
The full data set covers some 21,000 targets. This sample favours those with the largest changes.

Compound: CC1Cc2ccccc2N1C(=O)C1CCCN(C1)C(=O)CCl (mixture of isomers) [TRIM25 ligand 11 (diastereomer mixture)]
Test: probe-labelled cysteine peptide fold change vs DMSO (competition) (log2 fold change); higher = less target engagement (more negative = stronger competition)
Details: 10 µM; THP-1; incubation time: 4 h
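Also: competitive chemoproteomic profiling in live THP-1 cells with an iodoacetamide desthiobiotin (IA-DTB) probe, comparing probe-labelled peptide intensities in compound-treated cells against DMSO-treated controls.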

UniProt Q9H410, sequence (Q9H410 whole entry, looked up): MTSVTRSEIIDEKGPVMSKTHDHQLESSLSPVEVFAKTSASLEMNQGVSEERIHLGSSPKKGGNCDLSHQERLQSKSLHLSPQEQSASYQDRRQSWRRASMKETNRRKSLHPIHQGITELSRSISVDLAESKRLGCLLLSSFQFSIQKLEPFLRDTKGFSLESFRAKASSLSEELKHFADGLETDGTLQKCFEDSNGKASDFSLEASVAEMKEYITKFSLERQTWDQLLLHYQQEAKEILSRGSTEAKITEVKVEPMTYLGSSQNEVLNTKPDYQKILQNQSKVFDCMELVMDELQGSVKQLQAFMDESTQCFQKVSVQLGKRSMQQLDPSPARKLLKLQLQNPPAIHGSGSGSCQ
UniProt O60879, sequence (O60879 whole entry, looked up): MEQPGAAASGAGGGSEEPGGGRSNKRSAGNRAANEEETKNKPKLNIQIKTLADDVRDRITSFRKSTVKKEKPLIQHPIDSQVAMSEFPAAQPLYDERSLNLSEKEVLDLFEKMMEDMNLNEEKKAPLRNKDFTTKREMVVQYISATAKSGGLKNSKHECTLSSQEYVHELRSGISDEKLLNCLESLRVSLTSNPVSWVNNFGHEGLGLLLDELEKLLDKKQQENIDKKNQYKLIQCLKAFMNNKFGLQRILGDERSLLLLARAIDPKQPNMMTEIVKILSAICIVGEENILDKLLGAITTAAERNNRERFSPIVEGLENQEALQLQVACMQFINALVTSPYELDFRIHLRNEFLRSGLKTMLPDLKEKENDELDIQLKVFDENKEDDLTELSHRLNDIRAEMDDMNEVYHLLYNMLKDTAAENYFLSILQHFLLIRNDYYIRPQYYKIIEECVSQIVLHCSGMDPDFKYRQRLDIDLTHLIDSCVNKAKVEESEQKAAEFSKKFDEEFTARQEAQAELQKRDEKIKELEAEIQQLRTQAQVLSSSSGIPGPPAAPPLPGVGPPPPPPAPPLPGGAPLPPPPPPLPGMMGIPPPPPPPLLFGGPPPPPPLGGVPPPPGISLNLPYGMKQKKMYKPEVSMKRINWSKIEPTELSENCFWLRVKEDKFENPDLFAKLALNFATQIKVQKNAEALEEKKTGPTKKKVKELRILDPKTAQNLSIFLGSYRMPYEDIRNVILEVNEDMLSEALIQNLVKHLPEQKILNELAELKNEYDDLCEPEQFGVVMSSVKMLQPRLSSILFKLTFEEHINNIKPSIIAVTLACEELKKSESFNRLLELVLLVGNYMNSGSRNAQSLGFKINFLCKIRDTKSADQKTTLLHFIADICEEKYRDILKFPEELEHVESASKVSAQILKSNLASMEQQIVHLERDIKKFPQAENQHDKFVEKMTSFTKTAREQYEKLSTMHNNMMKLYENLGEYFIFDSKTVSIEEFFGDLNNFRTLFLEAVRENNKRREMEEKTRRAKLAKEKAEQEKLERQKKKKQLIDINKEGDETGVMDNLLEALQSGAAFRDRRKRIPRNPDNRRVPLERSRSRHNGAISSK
UniProt Q14061, sequence (Q14061 whole entry, looked up): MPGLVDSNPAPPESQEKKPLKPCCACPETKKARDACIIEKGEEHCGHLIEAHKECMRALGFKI
UniProt Q13620, sequence (Q13620 whole entry, looked up): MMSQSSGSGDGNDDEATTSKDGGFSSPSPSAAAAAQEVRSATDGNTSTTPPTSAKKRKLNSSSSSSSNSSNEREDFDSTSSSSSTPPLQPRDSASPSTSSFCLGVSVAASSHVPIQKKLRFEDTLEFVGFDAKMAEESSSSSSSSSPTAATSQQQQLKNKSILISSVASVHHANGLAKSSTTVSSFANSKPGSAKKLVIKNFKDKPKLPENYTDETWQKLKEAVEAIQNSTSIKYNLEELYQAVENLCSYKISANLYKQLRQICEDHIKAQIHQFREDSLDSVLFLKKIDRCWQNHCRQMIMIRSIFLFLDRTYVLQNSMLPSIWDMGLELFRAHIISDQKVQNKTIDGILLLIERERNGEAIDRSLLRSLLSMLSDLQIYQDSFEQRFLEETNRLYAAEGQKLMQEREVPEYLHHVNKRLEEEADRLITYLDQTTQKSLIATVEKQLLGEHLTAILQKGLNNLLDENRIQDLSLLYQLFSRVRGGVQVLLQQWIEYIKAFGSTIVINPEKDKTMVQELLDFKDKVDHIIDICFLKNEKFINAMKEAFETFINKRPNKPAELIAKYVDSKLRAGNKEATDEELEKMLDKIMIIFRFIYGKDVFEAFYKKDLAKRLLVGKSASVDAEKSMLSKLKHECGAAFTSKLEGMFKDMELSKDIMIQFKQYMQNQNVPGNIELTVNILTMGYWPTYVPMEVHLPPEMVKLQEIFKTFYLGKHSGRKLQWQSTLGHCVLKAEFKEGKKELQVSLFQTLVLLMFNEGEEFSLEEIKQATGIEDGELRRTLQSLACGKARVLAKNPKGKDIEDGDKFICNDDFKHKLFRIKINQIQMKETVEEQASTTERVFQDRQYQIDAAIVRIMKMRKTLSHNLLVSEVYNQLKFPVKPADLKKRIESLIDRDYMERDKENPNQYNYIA
UniProt Q86XP3, sequence (Q86XP3 whole entry, looked up): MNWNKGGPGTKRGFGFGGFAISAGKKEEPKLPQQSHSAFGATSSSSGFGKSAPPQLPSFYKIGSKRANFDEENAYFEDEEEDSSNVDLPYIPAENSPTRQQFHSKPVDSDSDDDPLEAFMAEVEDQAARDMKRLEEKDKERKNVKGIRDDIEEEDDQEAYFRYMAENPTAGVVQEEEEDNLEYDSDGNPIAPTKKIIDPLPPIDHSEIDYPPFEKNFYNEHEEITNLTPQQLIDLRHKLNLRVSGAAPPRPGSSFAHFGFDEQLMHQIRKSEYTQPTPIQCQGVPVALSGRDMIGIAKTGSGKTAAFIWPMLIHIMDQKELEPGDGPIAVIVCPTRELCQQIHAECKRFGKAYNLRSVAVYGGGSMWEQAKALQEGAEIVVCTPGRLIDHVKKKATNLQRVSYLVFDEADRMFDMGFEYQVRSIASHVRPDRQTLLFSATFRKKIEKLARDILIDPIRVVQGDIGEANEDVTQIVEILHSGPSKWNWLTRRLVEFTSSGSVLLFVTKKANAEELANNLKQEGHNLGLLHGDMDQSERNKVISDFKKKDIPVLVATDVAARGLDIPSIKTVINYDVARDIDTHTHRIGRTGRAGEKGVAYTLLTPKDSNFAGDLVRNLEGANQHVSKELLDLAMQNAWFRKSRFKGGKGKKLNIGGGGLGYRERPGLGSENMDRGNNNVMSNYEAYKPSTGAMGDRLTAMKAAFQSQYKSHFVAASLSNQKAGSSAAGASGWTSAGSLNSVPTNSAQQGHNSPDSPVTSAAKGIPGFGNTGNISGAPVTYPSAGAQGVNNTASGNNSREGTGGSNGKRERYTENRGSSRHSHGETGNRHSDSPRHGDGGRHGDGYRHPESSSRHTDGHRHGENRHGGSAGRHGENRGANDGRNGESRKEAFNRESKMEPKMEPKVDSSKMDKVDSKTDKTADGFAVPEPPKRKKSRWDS
UniProt Q86YQ8, sequence (Q86YQ8 whole entry, looked up): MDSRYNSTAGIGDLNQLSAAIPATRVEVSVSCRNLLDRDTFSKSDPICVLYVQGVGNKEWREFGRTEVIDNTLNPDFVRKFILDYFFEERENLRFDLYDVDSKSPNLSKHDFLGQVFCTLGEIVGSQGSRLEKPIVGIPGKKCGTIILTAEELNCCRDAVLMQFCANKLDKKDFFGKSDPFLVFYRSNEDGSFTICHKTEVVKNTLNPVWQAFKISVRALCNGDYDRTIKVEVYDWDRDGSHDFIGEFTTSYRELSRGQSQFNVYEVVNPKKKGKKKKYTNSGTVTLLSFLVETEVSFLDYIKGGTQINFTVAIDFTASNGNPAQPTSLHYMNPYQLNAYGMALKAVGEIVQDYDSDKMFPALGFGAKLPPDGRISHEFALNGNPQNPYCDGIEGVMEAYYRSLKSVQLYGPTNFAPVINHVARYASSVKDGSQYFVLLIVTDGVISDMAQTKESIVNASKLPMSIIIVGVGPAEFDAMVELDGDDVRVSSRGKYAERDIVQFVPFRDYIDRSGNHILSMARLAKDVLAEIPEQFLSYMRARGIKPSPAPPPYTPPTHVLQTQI
UniProt P50570, sequence (P50570 whole entry, looked up): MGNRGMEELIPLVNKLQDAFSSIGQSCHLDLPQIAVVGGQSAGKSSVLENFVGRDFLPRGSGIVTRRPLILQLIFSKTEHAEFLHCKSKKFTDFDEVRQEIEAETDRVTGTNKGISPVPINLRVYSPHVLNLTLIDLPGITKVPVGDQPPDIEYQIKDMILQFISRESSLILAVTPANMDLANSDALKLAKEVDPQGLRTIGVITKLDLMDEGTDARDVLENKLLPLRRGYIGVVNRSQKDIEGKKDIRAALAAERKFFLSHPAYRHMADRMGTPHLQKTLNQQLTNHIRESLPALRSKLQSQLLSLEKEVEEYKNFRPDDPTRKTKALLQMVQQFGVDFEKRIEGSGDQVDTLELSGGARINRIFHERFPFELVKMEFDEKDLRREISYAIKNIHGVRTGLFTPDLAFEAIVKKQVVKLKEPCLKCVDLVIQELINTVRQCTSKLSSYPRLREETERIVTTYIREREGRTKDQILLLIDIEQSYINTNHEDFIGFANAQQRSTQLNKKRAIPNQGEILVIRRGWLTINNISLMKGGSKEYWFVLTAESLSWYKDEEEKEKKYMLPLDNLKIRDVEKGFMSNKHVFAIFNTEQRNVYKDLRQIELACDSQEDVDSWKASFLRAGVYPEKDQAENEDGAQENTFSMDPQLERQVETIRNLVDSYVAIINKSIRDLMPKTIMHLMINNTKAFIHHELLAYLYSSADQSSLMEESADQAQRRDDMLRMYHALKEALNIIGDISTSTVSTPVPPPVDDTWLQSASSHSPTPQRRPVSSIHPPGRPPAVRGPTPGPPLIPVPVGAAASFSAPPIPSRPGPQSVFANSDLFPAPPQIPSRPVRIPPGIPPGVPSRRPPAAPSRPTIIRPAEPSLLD
UniProt P52943, sequence (P52943 whole entry, looked up): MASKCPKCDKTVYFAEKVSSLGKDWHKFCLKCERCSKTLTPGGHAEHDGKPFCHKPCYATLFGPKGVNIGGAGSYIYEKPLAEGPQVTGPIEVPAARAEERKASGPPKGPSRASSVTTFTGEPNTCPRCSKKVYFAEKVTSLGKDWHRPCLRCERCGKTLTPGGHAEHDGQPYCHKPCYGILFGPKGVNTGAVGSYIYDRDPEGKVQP

In order of rising “probe-labelled cysteine peptide fold change” value:
1. CORO1A_P31146_332_RGLEVNKCEIAR (UniProt P31146)  -0.603
2. DUSP3_P51452_171_EIGPNDGFLAQLCQLNDR (UniProt P51452)  -0.408
3. COX17_Q14061_23+24_KPLKPCCACPETK (UniProt Q14061)  -0.386
4. DARS2_Q6PI48_202_MREYLCNLHGFVDIETPTLFKR (UniProt Q6PI48)  -0.272
5. DNAJB14_Q8TBM8_77_KPSGSGDQSKPNCTK (UniProt Q8TBM8)  -0.262
6. COX6B1_P14854_54_GGDISVCEWYQR (UniProt P14854)  -0.188
7. DHX9_Q08211_608+612_KDKDDDGGEDDDANCNLICGDEYGPETR (UniProt Q08211)  -0.128
8. DIDO1_Q9BTC0_455_CGAQAGIK (UniProt Q9BTC0)  -0.117
9. CTSZ_Q9UBR2_179_ECHAIR (UniProt Q9UBR2)  -0.116
10. DPP9_Q86TI2_184_TQCSGPR (UniProt Q86TI2)  -0.111
11. CPSF3_Q9UKF6_223_FCNTVHDIVNR (UniProt Q9UKF6)  -0.0667
12. DNM2_P50570-3_427_CVDLVVSELATVIK (UniProt P50570)  -0.0402
13. CTR9_Q6PD62_196_TNPGCPAEVR (UniProt Q6PD62)  -0.0355
14. DNAJC2_Q99543_276_TLVDNAYSCDPR (UniProt Q99543)  -0.0127
15. CRELD1_Q96HD1_229_CSGPEESNCLQCK (UniProt Q96HD1)  0.0143
16. DIAPH2_O60879_484_LDIDLTHLIDSCVNK (UniProt O60879)  0.0266
17. CORO7_P57737_75_VAHLGCHSDLVTDLDFSPFDDFLLATGSADR (UniProt P57737)  0.031
18. CRYL1_Q9Y2S2_141_QCIVAHPVNPPYYIPLVELVPHPETAPTTVDR (UniProt Q9Y2S2)  0.0328
19. CUL4B_Q13620_248_YNLEELYQAVENLCSYK (UniProt Q13620)  0.033
20. DECR2_Q9NUI1_22_HLFCPDLLR (UniProt Q9NUI1)  0.0413
21. DARS_P14868_130_IGSCTQQDVELHVQK (UniProt P14868)  0.0673
22. DCAF10_Q5QP82_213_TLSEAHEDCVNNIR (UniProt Q5QP82)  0.0726
23. DDX42_Q86XP3_382_ALQEGAEIVVCTPGR (UniProt Q86XP3)  0.0737
24. DPYSL2_Q16555_439_THNSSLEYNIFEGMECR (UniProt Q16555)  0.0805
25. DYNC1H1_Q14204_4438_QDLADVVQVCEGK (UniProt Q14204)  0.0826
26. DPP8_Q6V1X1_611_LSSPEDDPTCK (UniProt Q6V1X1)  0.0995
27. DSN1_Q9H410_191_CFEDSNGK (UniProt Q9H410)  0.115
28. CPNE8_Q86YQ8_118_HDFLGQVFCTLGEIVGSQGSR (UniProt Q86YQ8)  0.132
29. DHCR24_Q15392_393_CLQQALHTFQNDIHVYPIWLCPFILPSQPGLVHPK (UniProt Q15392)  0.14
30. DDX46_Q7L014_501_RGAEIIVCTPGR (UniProt Q7L014)  0.161
31. CUL2_Q13617_103_GADYMDCLYR (UniProt Q13617)  0.191
32. DIP2A_Q14689_543_ALTQACGYSEAETLTNVLDFKR (UniProt Q14689)  0.205
33. CTSH_P09668_272_TGIYSSTSCHK (UniProt P09668)  0.223
34. DOP1B_Q9Y3R5_70_LAQCLHPALPSGVHLK (UniProt Q9Y3R5)  0.262
35. DECR2_Q9NUI1_53_HGCHTVIASR (UniProt Q9NUI1)  0.317
36. DAXX_Q9UER7_106_AHSLFLASAEFCNILSR (UniProt Q9UER7)  0.442
37. DDX56_Q9NY93_185_SLLCHLPR (UniProt Q9NY93)  0.556
38. CRIP2_P52943_150_DWHRPCLR (UniProt P52943)  0.642
39. DLEC1_Q9Y238_256_LEDSCR (UniProt Q9Y238)  0.892
